# Test results as given in PubChem BioAssay AID720596 (The Scripps Research Institute Molecular Screening Center, 2013).
# Among all 370,000 compounds or so, about 1,600 (0.43%) were called active. The sample holds actives, similar compounds and a random draw of the others, so the mix is not that of the screen. A number with no mark means an inactive call. Rule as the data show it: active = inhibition above about 24%; inactive = the rest.
# Biological target: Major prion protein (Homo sapiens) (UniProt P04156)
# Test: inhibitors of human cell surface prion protein PrPC, primary screen, cell-based, TR-FRET (AID 720596); also: 0% = median of the test wells and 100% = reference compound wells
# Conditions: TR-FRET read-out, at 13.8 µM, stronger effect = higher value
row,Structure (SMILES),inhibition
1,NC(=O)COc1ccc(NC(=O)c2ccccc2-c2ccccc2)cc1,2.41%
2,C=C(C)c1cccc(C(C)(C)NC(=O)NCCN(CC)CC)c1,-1.16%
3,Cc1c(S(=O)(=O)N2CC(C)CC(C)C2)c(=O)n(C)c(=O)n1C (centres undefined),5.95%
4,COc1ccc(-n2nnnc2SCc2nc(N)nc(N3CCOCC3)n2)cc1,2.17%
5,O=C(Nc1nc2ccc(Cl)cc2s1)c1cc(-c2ccc(Cl)cc2)nc2ccccc12,6.81%
6,Cc1sc(NC(=O)C2C3CCC(O3)C2C(=O)O)c(C(=O)OC(C)C)c1-c1ccc(Cl)cc1 (centres undefined),7.78%
7,CC1=CC2=NC(=O)CC(C)(C(=O)N(CC(=O)NC(C)(C)C)Cc3ccccc3)N2C=C1 (centres undefined),-11.9%
8,Cc1ccc(NC(=O)c2sc3nc(N)c(C#N)cc3c2N)cc1,29.7% (active)
9,Cc1ccc(S(=O)(=O)NCC2CCC(C(=O)N3CCOCC3)CC2)cc1 (centres undefined),9.49%
10,NC(=O)C1CCN(C(=O)c2ccc3c(=O)n(Cc4cccc(Br)c4)c(=S)[nH]c3c2)CC1,9.5%
11,CC12CN(Cc3ccccc3)CC(C)(CN(Cc3ccccc3)C1)C2=NO,-7.09%
12,CCOc1ccc(NC(=O)C2CC(=O)N=C(N)S2)cc1 (centres undefined),3.27%
13,O=C(OCCN1C(=O)c2ccccc2C1=O)Oc1ccccc1,-3.25%
14,CCc1c(C)nc2cc(C)[nH]n2c1=O,1.02%
15,COc1ccc(CCNC(=O)COc2ccc3c(c2)OCO3)cc1,-3.21%
16,Fc1ccc(COc2ccc(-c3nnco3)cc2)cc1,1.45%
17,Cc1cccc(CC(=O)N2CCN=C2SCc2ccc([N+](=O)[O-])cc2)c1,-5.21%
18,COc1cc2[nH]c(=S)n(Cc3ccc(C)o3)c(=O)c2cc1OC,-2%
19,O=C(CN1C(=O)C2C3C=CC(C3)C2C1=O)Nc1nc(-c2ccccn2)cs1 (centres undefined),2.72%
20,Cc1ccnc(NC(=O)C2CCN(S(=O)(=O)c3c(C)c(C)cc(C)c3C)CC2)c1,28.1% (active)
21,Cc1cc(=O)n2[nH]c(-c3sccc3-n3c(C)ccc3C)cc2n1,13.4%
22,N#Cc1ccc(OCC(=O)Nc2nc(-c3ccccn3)cs2)cc1,32.4% (active)
23,Cc1ccc(Cc2cncc(O)c2)cc1S(=O)(=O)O,-7.2%

row,Structure (SMILES),inhibition
1,CCOC(=O)c1c(-c2ccccc2)oc2cc(Br)c(O)cc12,58.6% (active)
2,CC(C)N(C(=O)CSc1nc(COc2ccccc2)nc2ccccc12)C(C)C,12.9%
3,COc1ccc(C)cc1NC(=O)CNCc1cccs1,0.34%
4,O=C(OCC(=O)N1CCCCC1)c1ccc(OC(F)(F)F)cc1,8.76%
5,COC(=O)Cc1[nH]n(-c2nc3ccccc3s2)c(=O)c1C(C)=Nc1ccc(OC)cc1,32.6% (active)
6,O=C(CSc1nc2c(c(=O)[nH]1)CCCC2)N1CCCCC1,3.4%
7,Cc1cc(C)n(CCNS(=O)(=O)c2ccc(Cl)cc2)n1,-3.39%
8,O/N=C(\C[n+]1ccccc1)c1ccc(Br)cc1,6.16%
9,CCOC(=O)[C@]12CCCC=C1N(Cc1ccc(OC)cc1)C(=O)[C@@H]2CC(=O)NCc1cccs1,6.08%
10,CC(=O)N1CCCc2cc(S(=O)(=O)N3CCCC(C(=O)NCc4ccc(Cl)cc4)C3)ccc21 (centres undefined),29.3% (active)
11,CC(=O)Nc1cccc(OCC(=O)/C=C2\N(C)c3ccccc3C2(C)C)c1,29.7% (active)
12,N#Cc1ccccc1Sc1ccccc1C(=O)OCC(=O)NC1CCCCC1,-7.2%
13,COc1ccc(CC(=O)NC(C)c2ccc(Cl)c(Cl)c2)cc1S(=O)(=O)N1CCOCC1 (centres undefined),4.45%
14,O=C(Nc1cccn(Cc2ccccc2Cl)c1=O)NC1CCCCC1,24.9% (active)
15,CCN(CC)N=Nc1cccc(NC(C)=O)c1,-7.3%
16,COc1cc(C(=O)N2Cc3ccc(Br)cc3-n3nncc3C2)cc(OC)c1OC,-0.36%
17,O=C(COC(=O)CNS(=O)(=O)c1ccc(F)c(F)c1F)NC1CCCC1,-0.54%
18,Cc1cc(C(=O)NN=C/C=C/c2ccco2)n[nH]1,-15.4%
19,CCCN(CCC)S(=O)(=O)c1ccc(C(=O)N2CC3CCC(CC3)C2)cc1,0.5%
20,COc1ccc(Cl)cc1NC(=O)COc1ccc2c(c1)OCO2,0.61%
21,COc1ccc(S(=O)(=O)N2CCOCC2)cc1NC(=O)CSc1cc(C)ccc1C,-4.51%
22,O=C(/C=C/c1cnc2ccccc2n1)NC1CCCCCC1,-28.9%
23,Cc1cccc(C(=O)C(O)(c2ccccc2)C2CCCCC2=O)c1 (centres undefined),-5.23%

row,Structure (SMILES),inhibition
1,O=C(COC(=O)c1cc2c(s1)CCCC2)NCc1ccccc1Cl,0.1%
2,COc1ccc(S(=O)(=O)N2CCOCC2)cc1NC(=O)CSc1nnc(NC2CC2)s1,7.4%
3,O=S(=O)(c1ccc(SCc2ccccc2)nc1)N1CCCCCC1,-0.79%
4,CCOc1ccc(S(=O)(=O)N(CC(=O)O)c2ccccc2)cc1,-3.25%
5,CCCOc1ccc(C2C(C(=O)c3ccc(C)o3)=C(O)C(=O)N2CCCn2ccnc2)cc1 (centres undefined),39.3% (active)
6,CCOc1ccc(Oc2c(Cl)cnn(-c3ccc(C)cc3)c2=O)cc1,-10.9%
7,COc1ccc(OC)c(-n2c(=S)[nH]c3cc(C(=O)N4CCCCC4)ccc3c2=O)c1,2.99%
8,CCc1cc(-c2n[nH]c(=S)n2CC(C)C)cs1,-0.39%
9,Cc1cccc(CS(=O)(=O)c2ncc(Cl)c(C(=O)Nc3ccc(F)cc3)n2)c1,54.3% (active)
10,CCc1c(C)[nH]c(=S)c(C#N)c1C,10%
11,O=C(Nc1cccn(Cc2c(Cl)cccc2Cl)c1=O)c1ccc(Cl)cc1,2.47%
12,CC(=O)Nc1ccc(S(=O)(=O)NNC(=O)CCc2ccccc2)cc1,-0.14%
13,Cc1c(NC(=O)CN2C(=O)C(=O)N(Cc3ccccc3)C2=O)c(=O)n(-c2ccccc2)n1C,-0.02%
14,COc1cc(C)c(Cl)cc1S(=O)(=O)n1ccnc1,-3.46%
15,Cc1oc(-c2ccccc2Cl)[n+]([O-])c1C,-0.12%
16,CC(C)(C)NC(=O)c1cccc(NC(=O)Cc2ccc(Br)cc2)c1,11%
17,Cc1cccc(NC(=O)Cn2c(=O)n(Cc3ccccc3)c(=O)c3c(C)c(C)sc32)c1,4.63%
18,COc1ccc(C[C@H]2CN3C(=NC[C@H]3C)N2CCNC(=O)CCC2CCCCC2)cc1,-0.91%
19,CC(=O)Nc1ccc(S(=O)(=O)N2CCC(NC(=O)c3ccccc3)CC2)cc1,-5.81%
20,Cc1ccc(OC(=O)c2c(C)nn(-c3ccccc3)c2C)cc1,4.97%
21,O=C(O)CCc1nc2cc(Cl)ccc2n(Cc2ccccc2)c1=O,-3.72%
22,O=C(NC(Nc1nc2ccc([N+](=O)[O-])cc2s1)(C(F)(F)F)C(F)(F)F)c1ccccc1,43.8% (active)
23,Cc1nc(/N=C(\N)NC(=O)NC2CCCCC2)nc2ccccc12,27.6% (active)

row,Structure (SMILES),inhibition
1,COc1ccc(-c2cc(C(F)(F)F)nc(SCCC(=O)NCc3ccco3)n2)cc1,-0.14%
2,Cc1ccsc1C(=O)OCC(=O)Nc1cccc(F)c1,25.2% (active)
3,O=C(Oc1ccccc1)Oc1ccc2c(c1)oc(=O)c1ccccc12,31.3% (active)
4,CCOc1ccc(C2/C(=C(/O)c3ccc4c(c3)CC(C)O4)C(=O)C(=O)N2CCCn2ccnc2)cc1 (centres undefined),1.98%
5,O=C(Cn1c(-c2cscn2)nc2ccccc21)Nc1ccc(Cl)cc1,16.8%
6,COc1ccc(S(=O)(=O)N2CCCC(C(=O)N3CCN(C)CC3)C2)cc1C (centres undefined),2.94%
7,O=S(=O)(c1ccccc1)N(Cc1cccc(F)c1)c1ccccc1,7.38%
8,O=C(COC(=O)CNC(=O)C1CCCCC1)Nc1cccc(F)c1,-5.42%
9,C=CCN(c1ccccc1C(=O)NCC(=O)OCC)S(=O)(=O)c1ccc(C)cc1,5.82%
10,COc1cc(OC)c(C(=O)OC(C)C(=O)Nc2cc(C(F)(F)F)ccc2Cl)cc1OC (centres undefined),-3.19%
11,Cc1ccc(C)c(NC(=O)CCS(=O)(=O)c2ccccc2)c1,4.81%
12,COc1ccc(S(=O)(=O)N2CCOCC2)cc1NC(=O)CSc1ncnc2ccccc12,47.3% (active)
13,Cc1nn(-c2ccccc2)c(=O)c2noc(C)c12,1.14%
14,Cc1ccc(CSc2ccc(S(=O)(=O)N3CCCCC3)cn2)cc1,33.8% (active)
15,COc1ccc(-c2cc(-c3nnc(SCc4ccc([N+](=O)[O-])cc4)n3N)[nH]n2)cc1,0.13%
16,CCc1ccc(Oc2coc3cc(OC(=O)c4cc5ccccc5oc4=O)ccc3c2=O)cc1,-6.51%
17,COc1cccc(Cn2cc(COC(=O)Nc3ccc(F)cc3)nn2)c1,6.34%
18,O=C(Nc1ccccn1)C1CCN(S(=O)(=O)c2ccc3c(c2)OCCO3)CC1,-7.97%
19,COc1ccc(C(=O)N2CCCCC2c2cc(C(=O)Nc3ccc(F)c(Cl)c3)no2)cc1 (centres undefined),-1.86%
20,Cc1ccc(SC(CC(=O)c2ccc(C(C)(C)C)cc2)C(=O)O)cc1 (centres undefined),-2%
